Results filed as inconclusive are left out. Values without a mark were called inactive. The source made the active and inactive calls. Calls follow the shape of the full dose curve.
molecular target: Nucleoprotein (Lymphocytic choriomeningitis virus (strain Armstrong)) (UniProt P09992); assay: qHTS for Inhibitors of the Functional Ribonucleoprotein Complex (vRNP) of Lymphocytic Choriomeningitis Arenaviruses (LCMV): LCMV Primary Screen - GLuc reporter signal (AID 1347086); settings: LCMV minigenome vRNP cell assay, Gaussia luciferase reporter; series mostly up to 57.5 µM; activity change, negative = inhibition: at the top concentration; also: nearly all actives have a fitted effect of over 70% in size
Sequence (P09992 whole entry, looked up): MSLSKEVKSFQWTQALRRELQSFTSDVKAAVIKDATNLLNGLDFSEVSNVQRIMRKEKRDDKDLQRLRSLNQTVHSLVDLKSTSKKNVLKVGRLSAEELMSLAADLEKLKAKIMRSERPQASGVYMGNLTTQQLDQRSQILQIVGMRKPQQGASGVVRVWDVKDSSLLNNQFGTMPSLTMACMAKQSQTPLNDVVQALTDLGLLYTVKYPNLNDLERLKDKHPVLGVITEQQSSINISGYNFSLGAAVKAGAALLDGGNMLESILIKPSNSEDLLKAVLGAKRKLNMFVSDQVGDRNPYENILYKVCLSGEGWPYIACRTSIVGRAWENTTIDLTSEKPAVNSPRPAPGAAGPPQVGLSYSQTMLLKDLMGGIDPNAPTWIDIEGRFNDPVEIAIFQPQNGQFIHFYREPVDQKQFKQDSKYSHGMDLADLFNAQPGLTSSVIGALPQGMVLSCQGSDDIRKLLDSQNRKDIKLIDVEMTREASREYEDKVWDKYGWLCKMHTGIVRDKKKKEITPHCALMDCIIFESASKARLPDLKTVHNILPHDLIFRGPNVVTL
% is scaled to controls: 0 for no effect and ±100 for the full control effect; potency is read from the fitted curve at half-maximal effect.

Row | Compound | Potency | activity change, negative = inhibition
1 | O=C(NCC1CN(c2ccc(N3CCOCC3=O)cc2)C(=O)O1)c1ccc(Cl)s1 (centres undefined) | inactive | –
2 | CCOC(=O)CN1CCCC1=O | – | 16.3%
3 | C[N+](C)(C)CC[N+]1(C)Cc2c(Cl)c(Cl)c(Cl)c(Cl)c2C1 | – | 25.2%
4 | CN(C)CCOC(c1ccccc1)c1ccccc1 | inactive | –
5 | CC(=O)OC/C=C(C)/C=C/C=C(C)/C=C/C1=C(C)CCCC1(C)C | – | -8.43%
6 | Clc1ccc(C(Cn2ccnc2)OCc2ccc(Sc3ccccc3)cc2)c(Cl)c1 (centres undefined) | inactive | –
7 | O=C1Nc2ccccc2C1(c1ccc(O)cc1)c1ccc(O)cc1 | – | -8.82%
8 | CC1(c2ccccc2)OC(C(=O)O)=CC1=O (centres undefined) | – | 1.16%
9 | CCCCCCCCCCCCCCC[C@H](O)[C@@H](N)CO | – | 19.2%
10 | O=c1[nH]cnc2c1ncn2[C@@H]1O[C@H](CO)[C@@H](O)[C@H]1O | – | 1.42%
11 | C[C@H](N)C(=O)N[C@@H](C)C(=O)NC1[C@H]2CN(c3nc4c(cc3F)c(=O)c(C(=O)O)cn4-c3ccc(F)cc3F)C[C@@H]12 (some centres undefined) | – | -1.63%
12 | CCN(CC)CCOc1ccccc1C(=O)CCc1ccccc1 | – | 0.545%
13 | CC[C@H](NC(C)C)[C@H](O)c1ccc(O)c2[nH]c(=O)ccc12 | inactive | –
14 | CO[C@@H]1[C@@H](OC)[C@H](C)[C@@](O)(CC(=O)O)O[C@H]1[C@H](C)[C@H]1O[C@@]2(CC[C@@](C)([C@H]3CC[C@@](C)([C@@H]4O[C@@H]([C@H]5O[C@](C)(O)[C@H](C)C[C@@H]5C)C[C@@H]4OC4C[C@H](OC)[C@@H](OC)[C@H](C)O4)O3)O2)C[C@H](O)[C@H]1C (some centres undefined) | 0.562 µM (active) | –
15 | CCC(=O)O[C@]1(C(=O)SCF)[C@H](C)C[C@H]2[C@@H]3C[C@H](F)C4=CC(=O)C=C[C@]4(C)[C@@]3(F)[C@@H](O)C[C@@]21C | 17.2 µM (active) | –
16 | CN(C)CCC(c1ccccc1)c1ccccn1 (centres undefined) | inactive | –
17 | CC(C)c1cc2c(cc1S(=O)(=O)O)[C@@]1(C)CCC[C@@](C)(C(=O)O)[C@@H]1CC2 | – | 13.2%
18 | Cn1c(=O)c2c(ncn2CC2OCCO2)n(C)c1=O | – | 28.6%
19 | CN(C)c1ccc(C(=C2C=CC(=[N+](C)C)C=C2)c2ccc(N(C)C)cc2)cc1 | 1.53 µM (active) | –
20 | CN1CCC(Nc2ncc3ncnc(Nc4ccc(F)c(Cl)c4)c3n2)CC1 | – | 8.44%

Row | Compound | Potency | activity change, negative = inhibition
21 | COc1ccc(CN(CCN(C)C)c2ccccn2)cc1 | inactive | –
22 | CCN(CC)CC1CCCCN1CC(=O)N1c2ccccc2C(=O)Nc2cccnc21 (centres undefined) | – | 13.6%
23 | c1ccc(CCNc2nc(-c3ccccc3)cs2)cc1 | – | -38.4%
24 | CCCCNc1c(C(=O)OCC)c(C)nc2c1cnn2CC | inactive | –
25 | CCOC(=O)n1ccn(C)c1=S | – | -6.81%
26 | Cc1cccc(N(C)C(=S)Oc2ccc3c(c2)CCC3)c1 | – | 10%
27 | C=C1C[C@H]2[C@@H]3C=C(C)C4=CC(=O)CC[C@]4(C)[C@H]3CC[C@]2(C)[C@@]1(OC(C)=O)C(C)=O | – | -3.5%
28 | O=C(CCCN1CCN(c2ccccn2)CC1)c1ccc(F)cc1 | – | -5.79%
29 | CCOC(=O)[C@H](CCc1ccccc1)N[C@@H](C)C(=O)N1C(=O)N(C)C[C@H]1C(=O)O | – | 38.6%
30 | CC1CCc2cc(F)cc3c(=O)c(C(=O)O)cn1c23 (centres undefined) | – | 21.6%
31 | CCC(=O)O[C@]1(C(=O)CCl)[C@@H](C)C[C@H]2[C@@H]3CCC4=CC(=O)C=C[C@]4(C)[C@@]3(F)[C@@H](O)C[C@@]21C | inactive | –
32 | CC(C)=CCC/C(C)=C/CC/C(C)=C/C(=O)OCC(=O)[C@@]1(O)CC[C@H]2[C@@H]3CCC4=CC(=O)C=C[C@]4(C)[C@H]3[C@@H](O)C[C@@]21C | – | 36.4%
33 | C#CC1(O)CC[C@H]2[C@@H]3CCC4=CCCC[C@@H]4[C@H]3CC[C@@]21C (some centres undefined) | – | -0.115%
34 | C[C@]12CC[C@@H]3c4ccc(O)cc4CC[C@H]3[C@@H]1CCC2=O | inactive | –
35 | CC(=O)Oc1ccc(C(=C2CCCCC2)c2ccc(OC(C)=O)cc2)cc1 | – | -0.1%
36 | CN(C)CCn1nnnc1SCC1=C(C(=O)O)N2C(=O)[C@@H](NC(=O)Cc3csc(N)n3)[C@H]2SC1 | – | 6.08%
37 | O=C(Nc1ccccc1)OCC(CN1CCCCC1)OC(=O)Nc1ccccc1 (centres undefined) | – | -15%
38 | CCN[C@@H]1C[C@H](N)[C@@H](OC2OC(CN)=CCC2N)[C@H](O)[C@H]1O[C@H]1OC[C@](C)(O)[C@H](NC)[C@H]1O (some centres undefined) | – | 10% [at 0.757 µM]
39 | CN(C)[C@@H]1C(=O)C(C(=O)NCN2CCCC2)=C(O)[C@@]2(O)C(=O)C3=C(O)c4c(O)cccc4[C@@](C)(O)C3C[C@@H]12 (some centres undefined) | – | 0.933%
